Active and inactive are the calls of the source.
Columns and labels:
Albumin (Bos taurus) = Albumin (Bos taurus) (UniProt P02769); assay: compounds binding labelled BSA control protein – biochemical, small-molecule microarray, Alexa647 label, 635/667 nm fluorescence, artefact control for SMM control protein annotation, profiling panel (AID 1118); conditions: BSA-A647 binding, fluorescence 635 nm, higher = more signal;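 note: score merges 667 nm emission intensity and signal-to-noise per printed compound spot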
[1] = probe aXIP binding to arrayed compounds – biochemical, NeuroSMM set, 635/667 nm fluorescence, primary screen (AID 1119); conditions: small-molecule microarray, higher = more signal, called active from +8 up or from −8 down;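 note: probe is the protein aXip251-270 applied at 1 µg/mL to compound-printed slides; binding of probe to printed compounds measured as 667 nm fluorescence plus signal to noise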
[2] = probe aNOTCH3 binding on compound microarray – biochemical, small-molecule microarray, 635/667 nm fluorescence, primary screen (AID 1120); conditions: higher = more signal;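 note: probe is a biotin-tagged antibody raised against NOTCH3 rather than NOTCH3 protein; score merges spot fluorescence near 667 nm with spot signal to noise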
[3] = probe aNOTCH2 binding on compound microarray – biochemical, small-molecule microarray, 635/667 nm fluorescence, primary screen (AID 1121); conditions: higher = more signal;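 note: score merges feature fluorescence read at 667 nm with its signal to noise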
[4] = target: Carbonic anhydrase 2 (Homo sapiens) (UniProt P00918); assay: compounds binding carbonic anhydrase 2 – biochemical, small-molecule microarray, Alexa647-labelled CAII, profiling panel (AID 1122); conditions: CAII-A647 binding fluorescence, higher = more signal
[5] = COS7 lysate on small-molecule microarray, probe aHis, 635 nm (AID 1123); conditions: COS7 cell lysate, fluorescence, higher = more signal;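 note: z-score combines 667nm fluorescence intensity with signal-to-noise per printed compound spot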
[6] = probe aLAP1 signal on lysate-treated microarray – cell lysate, small-molecule microarray, COS7 lysate, primary screen (AID 1124); conditions: probe aLAP1, fluorescence, higher = more signal;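 note: lysate comes from COS7 cells expressing LAP1 and is applied at 0.3 µg/mL; score merges spot fluorescence near 667 nm with signal-to-noise over triplicate slides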
Sam68 (KHDRBS1) = assay: compounds binding KHDRBS1 protein – biochemical, small-molecule microarray, 635 nm fluorescence, primary screen (AID 1125); conditions: higher = more signal;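 note: score merges 667 nm channel intensity with signal to noise over triplicate slides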
[7] = tested on: Chordin-like protein 2 (CHRDL2); assay: compounds binding chordin-like 2 – biochemical, small-molecule microarray, 635 nm fluorescence, primary screen (AID 1126); conditions: fluorescence 635 nm, higher = more signal;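 note: printed compound slides probed with Chrdl2 protein at 4 µg/mL for 1 h at 4 C; score merges 667 nm emission intensity with signal to noise over three replicate slides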
[8] = target: Concanavalin-A (Canavalia ensiformis) (UniProt P02866); assay: compounds binding concanavalin A lectin – biochemical, small-molecule microarray, Alexa647 label, 635 nm, artefact control for SMM control protein annotation, primary screen (AID 1127); conditions: ConA-A647 binding fluorescence, higher = more signal;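 note: z combines 667 nm emission intensity with signal-to-noise across three replicate slides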
[9] = compounds binding Alexa647 anti-His antibody – biochemical, small-molecule microarray, 635 nm fluorescence, artefact control for SMM control protein annotation, primary screen (AID 1128); conditions: higher = more signal;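 note: score merges feature fluorescence with signal-to-noise for each printed compound spot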
[10] = tested on: Human papillomavirus type 1a E7 protein (residues 1-88); assay: HPV1a E7 small-molecule binders, primary screen, biochemical, small-molecule microarray, residues 1-88, 635 nm (AID 1129); conditions: small-molecule microarray binding, fluorescence 635 nm; higher = more signal
[11] = target: Focal adhesion kinase 1 (Homo sapiens) (UniProt Q05397); assay: PTK2 protein binding on printed compound slides – biochemical, small-molecule microarray, 635/667 nm fluorescence, BSA, DTT, primary screen (AID 1130); conditions: 635 nm fluorescence, higher = more signal;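 note: composite of spot emission at 667 nm and signal to noise over triplicate slides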
[12] = tested on: Fibrinogen (Alexa647-labelled); assay: Alexa647-fibrinogen binding to printed small molecules – biochemical, small-molecule microarray, 635/667 nm fluorescence, artefact control for SMM control-protein annotation, profiling panel (AID 1131); conditions: fibrinogen-A647 binding fluorescence, higher = more signal;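 note: z-score merges 667 nm fluorescence with per-spot signal-to-noise over triplicate slides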
[13] = target: Follistatin (Homo sapiens) (UniProt P19883); assay: FST protein binding to printed compounds – biochemical, small-molecule microarray, 635/667 nm fluorescence, primary screen (AID 1132); conditions: 635 nm fluorescence, higher = more signal
[14] = target: Fibroblast growth factor 2 (Homo sapiens) (UniProt P09038); assay: basic fibroblast growth factor binding to printed compounds – biochemical, small-molecule microarray, 635/667 nm fluorescence, primary screen (AID 1133); conditions: FGF2, fluorescence 635/667, higher = more signal
[15] = JC-1 mitochondrial potential readout, lung cancer cells – cell-based, A549, JC-1 fluorescence, basal, 24 h, 100 nL, profiling panel (AID 1138); conditions: higher = more signal;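 note: A549 lung adenocarcinoma cells under basal conditions with no added stimulus; test concentration not given here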
Lefty1 = Lefty1 protein binding to printed compounds – biochemical, small-molecule microarray, 635/667 nm fluorescence, primary screen (AID 1139); conditions: fluorescence 635/667, higher = more signal
[16] = tested on: wheat germ agglutinin (Triticum aestivum), Alexa647-labelled; assay: Alexa647-WGA lectin binding to printed small molecules – biochemical, small-molecule microarray, 635/667 nm fluorescence, artefact control for SMM control-protein annotation, profiling panel (AID 1140); conditions: WGA-A647 binding, 635 nm fluorescence, higher = more signal;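 note: score merges 667 nm feature emission with signal to noise over triplicate slides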
[17] = target: Luciferin 4-monooxygenase (Photinus pyralis) (UniProt P08659); assay: inhibition of purified Photinus pyralis luciferase – biochemical, luminescence, purified enzyme, 2006 set, primary screen (AID 1141); conditions: purified firefly luciferase, SteadyGlo luminescence, 30 min; higher = more signal, called active from +8 up or from −8 down;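 note: cell-free assay with purified firefly luciferase at 100 ng per well in PBS; test concentration not given here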
Sequence of Luciferin 4-monooxygenase (Photinus pyralis) (P08659 whole entry, looked up): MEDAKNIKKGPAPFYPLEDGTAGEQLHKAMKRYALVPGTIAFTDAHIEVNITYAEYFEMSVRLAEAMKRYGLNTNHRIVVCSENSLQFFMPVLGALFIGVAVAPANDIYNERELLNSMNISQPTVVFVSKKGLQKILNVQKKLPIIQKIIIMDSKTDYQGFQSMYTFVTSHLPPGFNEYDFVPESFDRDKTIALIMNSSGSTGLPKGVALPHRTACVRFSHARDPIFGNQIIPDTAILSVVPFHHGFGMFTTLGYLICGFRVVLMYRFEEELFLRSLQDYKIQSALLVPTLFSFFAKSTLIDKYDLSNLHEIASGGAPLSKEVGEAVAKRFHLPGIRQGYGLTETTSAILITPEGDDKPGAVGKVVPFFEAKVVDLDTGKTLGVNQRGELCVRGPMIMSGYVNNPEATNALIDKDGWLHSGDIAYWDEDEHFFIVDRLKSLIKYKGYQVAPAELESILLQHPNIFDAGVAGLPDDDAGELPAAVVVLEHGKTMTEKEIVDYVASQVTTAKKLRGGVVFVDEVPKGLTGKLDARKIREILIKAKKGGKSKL

Sequence of Fibroblast growth factor 2 (Homo sapiens) (P09038 whole entry, looked up): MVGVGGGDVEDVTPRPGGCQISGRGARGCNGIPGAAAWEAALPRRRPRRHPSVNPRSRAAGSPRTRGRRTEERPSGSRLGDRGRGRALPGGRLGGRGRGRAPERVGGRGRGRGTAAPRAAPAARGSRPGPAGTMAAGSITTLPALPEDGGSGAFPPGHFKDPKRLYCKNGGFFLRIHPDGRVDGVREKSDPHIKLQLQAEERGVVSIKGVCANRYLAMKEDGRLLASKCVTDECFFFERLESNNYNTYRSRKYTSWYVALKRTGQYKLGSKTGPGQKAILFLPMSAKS
Sequence of Follistatin (Homo sapiens) (P19883 whole entry, looked up): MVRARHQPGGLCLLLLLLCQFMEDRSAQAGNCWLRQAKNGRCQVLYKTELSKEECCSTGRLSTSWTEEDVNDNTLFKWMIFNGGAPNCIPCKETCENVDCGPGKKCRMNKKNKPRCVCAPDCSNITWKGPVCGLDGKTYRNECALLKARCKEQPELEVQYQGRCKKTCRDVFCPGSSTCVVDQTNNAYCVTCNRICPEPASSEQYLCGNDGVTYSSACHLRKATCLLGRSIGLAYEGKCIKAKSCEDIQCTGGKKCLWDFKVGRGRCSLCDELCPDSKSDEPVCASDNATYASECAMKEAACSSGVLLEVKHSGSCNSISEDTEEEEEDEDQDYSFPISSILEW
Sequence of Focal adhesion kinase 1 (Homo sapiens) (Q05397 whole entry, looked up): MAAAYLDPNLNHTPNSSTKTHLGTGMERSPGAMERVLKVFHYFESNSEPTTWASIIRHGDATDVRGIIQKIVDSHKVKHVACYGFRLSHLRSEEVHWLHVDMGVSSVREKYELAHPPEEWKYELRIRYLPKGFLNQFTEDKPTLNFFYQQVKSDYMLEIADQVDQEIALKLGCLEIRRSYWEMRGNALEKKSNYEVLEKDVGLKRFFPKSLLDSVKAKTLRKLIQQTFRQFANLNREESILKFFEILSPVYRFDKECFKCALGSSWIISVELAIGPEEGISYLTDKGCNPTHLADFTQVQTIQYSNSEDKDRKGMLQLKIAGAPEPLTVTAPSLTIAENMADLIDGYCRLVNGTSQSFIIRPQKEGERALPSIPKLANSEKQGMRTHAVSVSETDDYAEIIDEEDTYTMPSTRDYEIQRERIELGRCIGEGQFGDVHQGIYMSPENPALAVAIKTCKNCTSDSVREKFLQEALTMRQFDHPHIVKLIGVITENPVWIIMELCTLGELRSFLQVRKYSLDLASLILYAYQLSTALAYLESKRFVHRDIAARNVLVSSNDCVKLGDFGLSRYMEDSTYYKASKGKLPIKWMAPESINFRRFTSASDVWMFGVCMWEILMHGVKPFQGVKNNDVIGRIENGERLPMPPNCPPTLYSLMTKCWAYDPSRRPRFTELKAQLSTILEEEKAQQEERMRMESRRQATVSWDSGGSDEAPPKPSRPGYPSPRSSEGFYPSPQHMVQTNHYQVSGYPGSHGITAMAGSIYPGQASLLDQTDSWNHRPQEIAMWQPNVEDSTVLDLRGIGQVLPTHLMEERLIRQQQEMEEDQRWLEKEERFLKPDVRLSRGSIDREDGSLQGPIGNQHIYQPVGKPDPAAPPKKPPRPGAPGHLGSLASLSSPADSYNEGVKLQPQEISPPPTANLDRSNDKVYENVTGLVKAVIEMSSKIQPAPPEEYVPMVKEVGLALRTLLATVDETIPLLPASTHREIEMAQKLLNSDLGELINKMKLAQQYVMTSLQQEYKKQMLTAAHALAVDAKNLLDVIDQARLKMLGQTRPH
Sequence of Concanavalin-A (Canavalia ensiformis) (P02866 whole entry, looked up): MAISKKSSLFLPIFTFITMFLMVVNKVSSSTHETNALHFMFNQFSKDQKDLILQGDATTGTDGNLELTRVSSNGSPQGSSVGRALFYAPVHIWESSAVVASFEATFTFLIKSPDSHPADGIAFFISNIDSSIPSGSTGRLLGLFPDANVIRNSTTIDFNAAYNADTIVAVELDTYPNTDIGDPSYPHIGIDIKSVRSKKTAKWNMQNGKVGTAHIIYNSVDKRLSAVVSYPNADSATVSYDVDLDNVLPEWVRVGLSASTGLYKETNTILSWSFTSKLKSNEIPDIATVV
Sequence of Albumin (Bos taurus) (P02769 whole entry, looked up): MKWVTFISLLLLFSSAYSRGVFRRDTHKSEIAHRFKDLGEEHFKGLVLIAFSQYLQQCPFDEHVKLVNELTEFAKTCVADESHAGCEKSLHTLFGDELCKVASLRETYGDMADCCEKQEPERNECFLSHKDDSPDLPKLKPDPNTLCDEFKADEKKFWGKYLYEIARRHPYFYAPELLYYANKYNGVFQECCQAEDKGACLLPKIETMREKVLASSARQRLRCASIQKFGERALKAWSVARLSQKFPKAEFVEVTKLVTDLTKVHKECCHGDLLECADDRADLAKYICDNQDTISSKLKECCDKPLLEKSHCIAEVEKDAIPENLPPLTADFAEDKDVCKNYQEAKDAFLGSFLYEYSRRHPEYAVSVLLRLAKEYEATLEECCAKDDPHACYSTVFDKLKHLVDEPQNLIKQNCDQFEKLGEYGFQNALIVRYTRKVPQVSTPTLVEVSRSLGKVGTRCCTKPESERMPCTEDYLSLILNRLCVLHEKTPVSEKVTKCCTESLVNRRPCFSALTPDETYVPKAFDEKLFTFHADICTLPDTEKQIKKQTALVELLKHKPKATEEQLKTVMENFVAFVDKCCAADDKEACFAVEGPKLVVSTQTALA

Row | Compound | composite z-score (Albumin (Bos taurus)) | composite Z-score [1] | composite z-score [2] | composite z-score [3] | composite z-score [4] | composite z-score [5] | composite z-score [6] | composite z-score (Sam68 (KHDRBS1)) | composite z-score [7] | composite z-score [8] | composite z-score [9] | composite z-score [10] | composite z-score [11] | composite z-score [12] | composite z-score [13] | composite z-score [14] | z-score [15] | composite z-score (Lefty1) | composite z-score [16] | z-score [17]
1 | O=C1N(CCS(=O)(=O)c2ccccc2)c2ccccc2[C@@H]2OC(c3ccc(OCCCO)cc3)=N[C@]12Cc1ccccc1 | 0.484 | -0.209 (inactive) | 0.126 | -0.0244 | 0.391 | 0.898 | 0.474 | 1.3 | 0.837 | 1.12 | 1.65 | 1.19 | 1.05 | 0.959 | 1.43 | 1.71 | 2.29 | 1.18 | 0.668 | -11.5 (active)
2 | N#Cc1ccc(C(O)C2C=CC3C(=O)N(c4ccccc4)C(=O)C3N2Nc2ccccc2F)cc1 (stereo not given) | 1.01 | -0.187 (inactive) | 0.173 | -0.0771 | 0.675 | 1.99 | 0.555 | 0.864 | -0.284 | 0.883 | 2.59 | 1.05 | 0.152 | 0.97 | 0.269 | 0.191 | 0.0535 | 0.284 | 0.144 | 1.79 (inactive)
3 | COC(=O)c1c(CC[C@@H](CO)NC(=O)N[C@H](Cc2ccccc2)Cn2cc(-c3ccccn3)nn2)oc(C(C)=O)c1C(=O)OC | 0.687 | 0.794 (inactive) | -0.154 | -0.118 | 0.71 | 0.798 | 1.26 | 0.954 | -0.418 | 1.09 | 1.52 | -0.178 | 0.0026 | 0.801 | 0.0798 | 0.451 | -0.117 | 0.004 | 0.205 | 0.67 (inactive)
4 | Cc1ccc(/C=C/C=O)cc1 | 0.931 | 0.421 (inactive) | -0.217 | -0.117 | -0.287 | 0.206 | 0.127 | -0.912 | 0.24 | -0.156 | -0.0082 | -0.872 | -0.0083 | 0.698 | -0.186 | -0.245 | 0.843 | -0.709 | 0.0368 | -1.19 (inactive)
5 | COc1ccc([C@H]2OC[C@@H]3CCC(=O)N32)cc1 | 0.626 | 1.42 (inactive) | 0.0948 | -0.161 | 0.286 | -0.215 | 0.552 | 0.382 | 0.504 | 0.3 | 0.822 | 1.02 | 0.0902 | 0.362 | 0.886 | 0.031 | 0.779 | 1.36 | 0.329 | -0.699 (inactive)
6 | O=C1C2C=CC(C(O)C=Cc3ccc([N+](=O)[O-])cc3)N(Nc3ccccc3F)C2C(=O)N1c1ccccc1 (stereo not given) | 0.868 | 0.139 (inactive) | 0.127 | -0.147 | 0.651 | 2.31 | 0.885 | 1.3 | 0.0612 | 1.15 | 1.41 | 1.23 | 0.545 | 0.995 | 1.11 | 0.211 | -0.607 | 0.522 | 1 | -0.252 (inactive)

Reference: PubChem BioAssay
